# Read-outs that look alike come from different tables or passages of the source.
# Tests used:
# Parameters in all cases: species or system human, MV4-11 + K-562 + COLO205 + SK-N-BE2 + OVCAR-8
# [1] = tested on: EGFR; conditions: read-out: apparent Kd, compound concentrations: 100 nM and 1000 nM (sheet 'Samples'), n = 1
# [2] = tested on: DHCR24; conditions: read-out: apparent Kd; compound concentrations: 100 nM and 1000 nM (sheet 'Samples'), CATDS: 0.15237648069571999; n = 1
# [3] = tested on: NQO1; conditions: read-out: apparent Kd, compound concentrations: 100 nM and 1000 nM (sheet 'Samples'), n = 1
# [4] = tested on: PLK1; conditions: read-out: apparent Kd; compound concentrations: 100 nM and 1000 nM (sheet 'Samples'), CATDS: 0.13672731586716499; n = 1
# [5] = tested on: RIPK2; conditions: read-out: apparent Kd; compound concentrations: 100 nM and 1000 nM (sheet 'Samples'), CATDS: 0.97549436112996002; n = 1
# [6] = tested on: RIPK3; conditions: read-out: apparent Kd; compound concentrations: 100 nM and 1000 nM (sheet 'Samples'), CATDS: 0.14106558052959201; n = 1
# [7] = tested on: TP53RK; conditions: read-out: apparent Kd; compound concentrations: 100 nM and 1000 nM (sheet 'Samples'), CATDS: 0.13630649736476699; n = 1
# [8] = tested on: DYNC1LI1; conditions: read-out: apparent Kd, n = 1
# [9] = tested on: GALK1; conditions: read-out: apparent Kd; compound concentrations:100 nM and 1000 nM (sheet 'Samples'); n = 1
# [10] = tested on: MAP3K1; conditions: read-out: apparent Kd; compound concentrations:100 nM and 1000 nM (sheet 'Samples'); n = 1
# [11] = tested on: MAP4K5; conditions: read-out: apparent Kd; compound concentrations:100 nM and 1000 nM (sheet 'Samples'); n = 1
# [12] = tested on: NUAK2; conditions: read-out: apparent Kd; compound concentrations:100 nM and 1000 nM (sheet 'Samples'); n = 1
# [13] = tested on: SLK; conditions: read-out: apparent Kd; compound concentrations:100 nM and 1000 nM (sheet 'Samples'); n = 1
# [14] = tested on: STK10; conditions: read-out: apparent Kd; compound concentrations:100 nM and 1000 nM (sheet 'Samples'); n = 1
# [15] = tested on: T1, DJA1; conditions: read-out: apparent Kd, compound concentrations: 100 nM and 1000 nM (sheet 'Samples'), n = 1
# T1 construct: gene DNAJA1
# [16] = tested on: GSK3A; conditions: read-out: apparent Kd, compound concentrations: 100 nM and 1000 nM (sheet 'Samples'), n = 1
# [17] = tested on: GSK3B; conditions: read-out: apparent Kd, compound concentrations: 100 nM and 1000 nM (sheet 'Samples'), n = 1
# [18] = tested on: HSP90AA1; conditions: read-out: apparent Kd; compound concentrations: 100 nM and 1000 nM (sheet 'Samples'), CATDS: 5.4644283651895102E-2; n = 1
# [19] = tested on: HSPE1; conditions: read-out: apparent Kd; compound concentrations: 100 nM and 1000 nM (sheet 'Samples'), CATDS: 7.3409549069479094E-2; n = 1
# [20] = tested on: ICK; conditions: read-out: apparent Kd; compound concentrations: 100 nM and 1000 nM (sheet 'Samples'), CATDS: 5.6639320482966701E-2; n = 1
# [21] = tested on: PGK1; conditions: read-out: apparent Kd; compound concentrations: 100 nM and 1000 nM (sheet 'Samples'), CATDS: 0.319923610407498; n = 1
# [22] = tested on: PKM; conditions: read-out: apparent Kd; compound concentrations: 100 nM and 1000 nM (sheet 'Samples'), CATDS: 5.66229333393235E-2; n = 1
# [23] = tested on: PRKCA; conditions: read-out: apparent Kd; compound concentrations: 100 nM and 1000 nM (sheet 'Samples'), CATDS: 8.5059417421235906E-2; n = 1
# [24] = tested on: PRKCB; conditions: read-out: apparent Kd; compound concentrations: 100 nM and 1000 nM (sheet 'Samples'), CATDS: 6.0874586242987201E-2; n = 1
# [25] = tested on: PRKCD; conditions: read-out: apparent Kd, compound concentrations: 100 nM and 1000 nM (sheet 'Samples'), n = 1
# [26] = tested on: RPS6KA6; conditions: read-out: apparent Kd; compound concentrations: 100 nM and 1000 nM (sheet 'Samples'), CATDS: 9.9145612858777904E-2; n = 1
# [27] = tested on: TESK1; conditions: read-out: apparent Kd; compound concentrations: 100 nM and 1000 nM (sheet 'Samples'), CATDS: 5.61870576543727E-2; n = 1
# [28] = tested on: DYRK1A; conditions: read-out: apparent Kd; compound concentrations:100 nM and 1000 nM (sheet 'Samples'); n = 1
# [29] = tested on: PRKD1; conditions: read-out: apparent Kd; compound concentrations:100 nM and 1000 nM (sheet 'Samples'); n = 1
# [30] = tested on: MYLK3; conditions: read-out: apparent Kd; compound concentrations: 100 nM and 1000 nM (sheet 'Samples'), CATDS: 9.6792260241437694E-2; n = 1
# [31] = tested on: PIK3CD; conditions: read-out: apparent Kd; compound concentrations: 100 nM and 1000 nM (sheet 'Samples'), CATDS: 0.44284718560289399; n = 1
# [32] = tested on: PRKCQ; conditions: read-out: apparent Kd; compound concentrations: 100 nM and 1000 nM (sheet 'Samples'), CATDS: 0.104256233520078; n = 1
# [33] = tested on: EPHA1; conditions: read-out: apparent Kd; compound concentrations: 100 nM and 1000 nM (sheet 'Samples'), CATDS: 0.101565778514596; n = 1
# [34] = tested on: EPHA2; conditions: read-out: apparent Kd; compound concentrations: 100 nM and 1000 nM (sheet 'Samples'), CATDS: 6.7925989209778895E-2; n = 1
# [35] = tested on: EPHA4; conditions: read-out: apparent Kd; compound concentrations: 100 nM and 1000 nM (sheet 'Samples'), CATDS: 7.2128070641764394E-2; n = 1
# [36] = tested on: EPHA5; conditions: read-out: apparent Kd; compound concentrations: 100 nM and 1000 nM (sheet 'Samples'), CATDS: 6.7106289127757499E-2; n = 1
# [37] = tested on: EPHA7; conditions: read-out: apparent Kd; compound concentrations: 100 nM and 1000 nM (sheet 'Samples'), CATDS: 5.7157289588894301E-2; n = 1
# [38] = tested on: EPHB2; conditions: read-out: apparent Kd; compound concentrations: 100 nM and 1000 nM (sheet 'Samples'), CATDS: 6.4850076698592204E-2; n = 1
# [39] = tested on: EPHB4; conditions: read-out: apparent Kd; compound concentrations: 100 nM and 1000 nM (sheet 'Samples'), CATDS: 0.111344717085302; n = 1
# [40] = tested on: FLT4; conditions: read-out: apparent Kd; compound concentrations: 100 nM and 1000 nM (sheet 'Samples'), CATDS: 5.9092612801250499E-2; n = 1
# [41] = tested on: MAPK14; conditions: read-out: apparent Kd; compound concentrations: 100 nM and 1000 nM (sheet 'Samples'), CATDS: 5.8794914903048702E-2; n = 1
# [42] = tested on: MAPKAPK2; conditions: read-out: apparent Kd; compound concentrations: 100 nM and 1000 nM (sheet 'Samples'), CATDS: 6.3284106262713205E-2; n = 1
# [43] = tested on: NNT; conditions: read-out: apparent Kd; compound concentrations: 100 nM and 1000 nM (sheet 'Samples'), CATDS: 5.7006998713096203E-2; n = 1
# [44] = tested on: RET; conditions: read-out: apparent Kd; compound concentrations: 100 nM and 1000 nM (sheet 'Samples'), CATDS: 0.20598352545457299; n = 1
structure (smiles),measurement,setting,value
CS(=O)(=O)CCNCc1ccc(-c2ccc3ncnc(Nc4ccc(OCc5ccccc5)cc4)c3c2)o1.Cl [GW458787A],potency estimated from few doses,[1]; CATDS: 1,0.0342 µM
CC(C)(C)S(=O)(=O)c1ccc2nccc(Nc3n[nH]c4ccc(F)cc34)c2c1 [GSK583],potency estimated from few doses,[2],1.41 µM
same,potency estimated from few doses,[3]; CATDS: 0.149856517044136,1.48 µM
same,potency estimated from few doses,[4],1.91 µM
same,potency estimated from few doses,[5],0.0042 µM
same,potency estimated from few doses,[6],1.75 µM
same,potency estimated from few doses,[7],1.93 µM
C[C@@H](Oc1cc(-n2cnc3cc(-c4ccncc4)ccc32)sc1C(N)=O)c1ccccc1Cl [GSK479719A],potency estimated from few doses,[8]; compound concentrations:100 nM and 1000 nM (sheet 'Samples'),1.56 µM
same,potency estimated from few doses,[9],0.986 µM
same,potency estimated from few doses,[10],0.0912 µM
same,potency estimated from few doses,[11],2.27 µM
same,potency estimated from few doses,[12],1.16 µM
same,potency estimated from few doses,[13],0.51 µM
same,potency estimated from few doses,[14],0.142 µM
Cn1cc(C2=C(c3cn(CCN)c4ccccc34)C(=O)NC2=O)c2ccccc21 [RO0318045-000],potency estimated from few doses,[15]; CATDS: 6.3500397257876304E-2,1.16 µM
same,potency estimated from few doses,[16]; CATDS: 0.123144126228622,0.269 µM
same,potency estimated from few doses,[17]; CATDS: 0.119624186553648,0.283 µM
same,potency estimated from few doses,[18],1.91 µM
same,potency estimated from few doses,[19],0.782 µM
same,potency estimated from few doses,[20],1.67 µM
same,potency estimated from few doses,[21],0.0639 µM
same,potency estimated from few doses,[22],1.68 µM
same,potency estimated from few doses,[23],0.554 µM
same,potency estimated from few doses,[24],1.32 µM
same,potency estimated from few doses,[25]; CATDS: 9.6711614393648698E-2,0.423 µM
same,potency estimated from few doses,[26],0.403 µM
same,potency estimated from few doses,[27],1.72 µM
O=c1[nH]cc(-c2ccc(N3CCOCC3)cc2)c2sc(-c3cn[nH]c3)cc12 [GSK2276055A],potency estimated from few doses,[28],0.81 µM
same,potency estimated from few doses,[29],0.936 µM
Cn1cc(C2=C(c3cn(C)c4ccc(N)cc34)C(=O)NC2=O)c2ccccc21 [RO0317365-000],potency estimated from few doses,[15]; CATDS: 0.11913722870337901,1.12 µM
same,potency estimated from few doses,"[8]; compound concentrations: 100 nM and 1000 nM (sheet 'Samples'), CATDS: 9.8378875134037994E-2",1.88 µM
same,potency estimated from few doses,[16]; CATDS: 0.15388620061227101,0.637 µM
same,potency estimated from few doses,[17]; CATDS: 0.158803622599584,0.598 µM
same,potency estimated from few doses,[30],1.97 µM
same,potency estimated from few doses,[31],0.113 µM
same,potency estimated from few doses,[25]; CATDS: 9.5557824797396607E-2,2.06 µM
same,potency estimated from few doses,[32],1.58 µM
CC(=O)NCc1cccc(C#Cc2cncnc2Nc2ccc(OCc3cccc(F)c3)c(Cl)c2)c1 [GW807930X],potency estimated from few doses,[1]; CATDS: 0.88842612806031096,0.149 µM
same,potency estimated from few doses,[3]; CATDS: 0.34789699583550798,2.23 µM
COc1cc2ncnc(Nc3cccc(Cl)c3F)c2cc1O[C@H]1CC[C@H]([C@@H]2NCCNC2=O)CC1 [BI00133844],potency estimated from few doses,[1]; CATDS: 0.60963151876595101,0.0154 µM
same,potency estimated from few doses,[33],0.403 µM
same,potency estimated from few doses,[34],1.06 µM
same,potency estimated from few doses,[35],0.898 µM
same,potency estimated from few doses,[36],1.09 µM
same,potency estimated from few doses,[37],1.8 µM
same,potency estimated from few doses,[38],1.2 µM
same,potency estimated from few doses,[39],0.332 µM
same,potency estimated from few doses,[40],1.6 µM
same,potency estimated from few doses,[41],1.63 µM
same,potency estimated from few doses,[42],1.29 µM
same,potency estimated from few doses,[43],1.81 µM
same,potency estimated from few doses,[44],0.099 µM
